This passage reports growth results from PubChem BioAssay (NCI).

Compounds without any hit were thinned out: in the full panel of roughly 83,000, 20% have a hit.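 Step 1: grow cells in 96-well plates. Step 2: add test compound at a single concentration. Step 3: incubate 48 h. Step 4: record percent growth.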 Values without a mark were called inactive. Activity calls are given as the source filed them. The calls were made as follows: active = growth percent below 10; inactive = the rest.

The subject of the first test is LOX IMVI melanoma. The experiment in a line: NCI-60 one-dose screen, 48 h (100 = growth as untreated, 0 = no growth, -100 = all killed). The conditions noted are these: 10 µM unless noted.
Turning to `Cc1cc2c(-c3nc4ccccc4n3C)c(O)c(O)cc2c(O)c1-c1c(C)cc2c(-c3nc4ccccc4n3C)c(O)c(O)cc2c1O`, the growth is 30.4%.

For the molecule `COc1ccc2sc(-n3nc4nc5n(c(=O)c4c3N)-c3ccccc3Sc3ccccc3-5)nc2c1`, the growth was 79.8%.

Regarding `CC(=O)Nc1ccc(C(=O)/C=C/c2ccc(N(C)C)cc2)cc1`, the growth is 96.1%.

With `CCCC(=O)NNc1[nH]c(-c2ccc(OC)cc2)cc1C(=O)OCC`, the growth is 103%.

In the case of `O=C(/C(Br)=C/c1ccccc1)c1ccccc1`, the growth is -92.2% (active).

Regarding `C/C=C(/C)C(=O)OC1C=C(CO)C(=O)C(OC(=O)C(C)(O)C(C)Cl)C1C(C)C` (stereo not given), the growth is -75.4% (active).

With `CC([C@H]1CC=C2C3CCC4=C[C@@H](N(C)C)CC[C@]4(C)C3CC[C@@]21C)N(C)C` (stereo not given in full), the growth is -46.5% (active).

Consider `COc1ccc(/C=C2\SC(=O)N(Cc3cc(=O)oc4ccc(OC)cc34)C2=O)cc1`, for which the growth is 85.7%.

For `CCCCCCCCCCCCCCCC[n+]1cccc(C#N)c1`, the growth was 12.4%.

Turning to `COc1ccc2cnc(N)c(C#Cc3cc(C(=O)Nc4ccc(CN5CCN(C)CC5)c(C(F)(F)F)c4)cnc3C)c2c1`, the growth was 12%.

For the molecule `CCCCCc1ccnc(CC(=O)c2ccc(OC)cc2)c1`, the growth was 85%.

For `CCCCCCCCCCCCCCCCCC1=NCCN1CS(=O)(=O)O`, the growth was -2.88% (active).

Regarding `COc1ccc(OC)c(Cn2cc3c(c2)-c2oncc2CC3)c1`, the growth was 35.4%.

As for `CC1Cc2cc(F)ccc2-n2cccc21` (stereo not given), the growth was 91.7%.

As for `CC/C(=N\Nc1nc2ccccc2n1C)c1ccccn1`, the growth is -15% (active).

Consider `O=C(CN1C(=O)NC(c2ccccc2)(c2ccccc2)C1=O)c1ccc(N2CCCC2)cc1`, for which the growth is 74.2%.

Turning to `COc1ccc(-c2nc(N)n(C(=S)Nc3ccccc3)n2)cc1`, the growth was 94.3%.

In the case of `Cc1sc(NC(=O)c2ccc(C(C)(C)C)cc2)c(C(=O)O)c1C`, the growth was 68.9%.

Turning to `C#CCCCCCCC[C@@H]1OC(=O)[C@H]([C@@H](C)CC)NC(=O)[C@H]([C@@H](C)CC)NC(=O)CC(=O)[C@@H]1C`, the growth is 92.1%.

For `CCOC1=C(Cl)C(=O)C(OCC)=C(Cl)C1=O`, the growth is 104%.

For the molecule `Cc1ccc(CC(=O)O)c(C)c1`, the growth is 98%.

With `O=C1C(=O)c2ccccc2C(O)=C1CCCc1ccc(Oc2ccccc2)cc1`, the growth was 38.9%.

Regarding `CCOc1ccc2nc3ccc(Cl)cc3nc2c1`, the growth was 101%.

`CC[n+]1c(C)ccc2cc(C)ccc21`: the growth is 90.8%.

Consider `COC(=O)/C(Br)=C/c1c[nH]c2ccc(Br)cc12`, for which the growth is 62%.

Turning to `CC(=O)c1ccc2c(c1)c1ccccc1n2C`, the growth was 97.1%.

Regarding `Cc1ccc([C@@H]2C[C@H](O)Cc3ccccc3N2)s1`, the growth is 101%.

Regarding `COC(=O)/C=C/c1cc(O)c2oc(-c3ccc(O)c(O)c3)c(C(=O)OC)c2c1`, the growth is 19.1%.

Consider `CCc1c(C)c2ccc(OCC(=O)N=Nc3c(O)[nH]c4ccccc34)c(C)c2oc1=O`, for which the growth was -37.8% (active).

As for `CC1=C(C)C[C@]2(C(=O)O[C@H]3CCCC[C@@H]32)[S@](=O)C1`, the growth is 97.6%.

On to `CCOC(=O)C1=NN(c2ccccc2)C2=NC(=O)/C(=C\c3cn(-c4ccccc4)nc3-c3cc4ccccc4o3)C(=O)N12`, for which the growth was 95.9%.

Take `COc1cc2c(/C=C3\C(=O)Nc4ccc(Br)cc43)c(Cl)n(C)c2cc1C`: the growth is 9.9% (active).

Turning to `COc1cc2c(cc1OC)C(Cc1cc(OC)c(OC)cc1[N+](=O)[O-])=NCC2`, the growth is 75.1%.

Consider `COc1ccc(-c2nc(SCC(C)C)nc(Nc3ccc([N+](=O)[O-])cc3)c2C#N)cc1`, for which the growth was 91.7%.

As for `O=C(/C=C/c1c[nH]c2ccccc12)c1cc2ccccc2o1`, the growth was 91.7%.

For `O=C(CBr)OCc1ccc([N+](=O)[O-])o1`, the growth was 83%.

As to `C/C=C(/C)C(=O)OC1C=C(CO)C(=O)C(OC(=O)C2(C)OC2C)C1C(C)C` (stereo not given), the growth is -83.8% (active).

Consider `O=C(Nc1ccc(Cl)c(Cl)c1)O/N=C\c1c(Cl)ccc([N+](=O)[O-])c1Cl`, for which the growth was -82.1% (active).

On to `Oc1ccc(CN(Cc2ccc(C(F)(F)F)cc2)Cc2ccc(O)c3ncccc23)c2cccnc12`, for which the growth is 18.7%.

On to `COc1cc(-c2nc(/C=C3/C(=O)Nc4ccccc43)c3ccccn23)cc(OC)c1OC`, for which the growth is 72.3%.

In the next test the test system is SK-MEL-28 melanoma. The description is as above. Conditions: 10 µM unless noted.
Regarding `Cc1cc2c(-c3nc4ccccc4n3C)c(O)c(O)cc2c(O)c1-c1c(C)cc2c(-c3nc4ccccc4n3C)c(O)c(O)cc2c1O`, the growth is 58.1%.

On to `COc1ccc2sc(-n3nc4nc5n(c(=O)c4c3N)-c3ccccc3Sc3ccccc3-5)nc2c1`, for which the growth was 92.6%.

As to `CC(=O)Nc1ccc(C(=O)/C=C/c2ccc(N(C)C)cc2)cc1`, the growth was 108%.

Take `CCCC(=O)NNc1[nH]c(-c2ccc(OC)cc2)cc1C(=O)OCC`: the growth was 120%.

For `O=C(/C(Br)=C/c1ccccc1)c1ccccc1`, the growth was 42.8%.

For `C/C=C(/C)C(=O)OC1C=C(CO)C(=O)C(OC(=O)C(C)(O)C(C)Cl)C1C(C)C` (stereo not given), the growth was -48.9% (active).

For `CC([C@H]1CC=C2C3CCC4=C[C@@H](N(C)C)CC[C@]4(C)C3CC[C@@]21C)N(C)C` (stereo not given in full), the growth is -33.6% (active).

On to `COc1ccc(/C=C2\SC(=O)N(Cc3cc(=O)oc4ccc(OC)cc34)C2=O)cc1`, for which the growth is 95.1%.

Take `CCCCCCCCCCCCCCCC[n+]1cccc(C#N)c1`: the growth was 83%.

In the case of `COc1ccc2cnc(N)c(C#Cc3cc(C(=O)Nc4ccc(CN5CCN(C)CC5)c(C(F)(F)F)c4)cnc3C)c2c1`, the growth was -72.5% (active).

As to `CCCCCc1ccnc(CC(=O)c2ccc(OC)cc2)c1`, the growth was 104%.

On to `CCCCCCCCCCCCCCCCCC1=NCCN1CS(=O)(=O)O`, for which the growth was 103%.

As for `COc1ccc(OC)c(Cn2cc3c(c2)-c2oncc2CC3)c1`, the growth was 50.1%.

As to `CC1Cc2cc(F)ccc2-n2cccc21` (stereo not given), the growth is 107%.

Consider `CC/C(=N\Nc1nc2ccccc2n1C)c1ccccn1`, for which the growth is 16.2%.

For the molecule `O=C(CN1C(=O)NC(c2ccccc2)(c2ccccc2)C1=O)c1ccc(N2CCCC2)cc1`, the growth was 73.9%.

Regarding `COc1ccc(-c2nc(N)n(C(=S)Nc3ccccc3)n2)cc1`, the growth is 116%.

Consider `Cc1sc(NC(=O)c2ccc(C(C)(C)C)cc2)c(C(=O)O)c1C`, for which the growth is 110%.

On to `C#CCCCCCCC[C@@H]1OC(=O)[C@H]([C@@H](C)CC)NC(=O)[C@H]([C@@H](C)CC)NC(=O)CC(=O)[C@@H]1C`, for which the growth is 108%.

For `CCOC1=C(Cl)C(=O)C(OCC)=C(Cl)C1=O`, the growth is 109%.

For `Cc1ccc(CC(=O)O)c(C)c1`, the growth is 113%.

Turning to `O=C1C(=O)c2ccccc2C(O)=C1CCCc1ccc(Oc2ccccc2)cc1`, the growth was 74.8%.

With `CCOc1ccc2nc3ccc(Cl)cc3nc2c1`, the growth is 113%.

For `CC[n+]1c(C)ccc2cc(C)ccc21`, the growth was 105%.

`COC(=O)/C(Br)=C/c1c[nH]c2ccc(Br)cc12`: the growth is 105%.

As to `CC(=O)c1ccc2c(c1)c1ccccc1n2C`, the growth was 107%.

On to `Cc1ccc([C@@H]2C[C@H](O)Cc3ccccc3N2)s1`, for which the growth was 116%.

Take `COC(=O)/C=C/c1cc(O)c2oc(-c3ccc(O)c(O)c3)c(C(=O)OC)c2c1`: the growth was 57.2%.

Consider `CCc1c(C)c2ccc(OCC(=O)N=Nc3c(O)[nH]c4ccccc34)c(C)c2oc1=O`, for which the growth was 64.8%.

As for `CC1=C(C)C[C@]2(C(=O)O[C@H]3CCCC[C@@H]32)[S@](=O)C1`, the growth was 118%.

Consider `CCOC(=O)C1=NN(c2ccccc2)C2=NC(=O)/C(=C\c3cn(-c4ccccc4)nc3-c3cc4ccccc4o3)C(=O)N12`, for which the growth is 110%.

As for `COc1cc2c(/C=C3\C(=O)Nc4ccc(Br)cc43)c(Cl)n(C)c2cc1C`, the growth was 55.6%.

As for `COc1cc2c(cc1OC)C(Cc1cc(OC)c(OC)cc1[N+](=O)[O-])=NCC2`, the growth was 92.7%.

Consider `COc1ccc(-c2nc(SCC(C)C)nc(Nc3ccc([N+](=O)[O-])cc3)c2C#N)cc1`, for which the growth is 107%.

Turning to `O=C(/C=C/c1c[nH]c2ccccc12)c1cc2ccccc2o1`, the growth was 96.6%.

In the case of `O=C(CBr)OCc1ccc([N+](=O)[O-])o1`, the growth was 99.2%.

As for `C/C=C(/C)C(=O)OC1C=C(CO)C(=O)C(OC(=O)C2(C)OC2C)C1C(C)C` (stereo not given), the growth was -49% (active).

Turning to `O=C(Nc1ccc(Cl)c(Cl)c1)O/N=C\c1c(Cl)ccc([N+](=O)[O-])c1Cl`, the growth was -12.3% (active).

`Oc1ccc(CN(Cc2ccc(C(F)(F)F)cc2)Cc2ccc(O)c3ncccc23)c2cccnc12`: the growth is 32.3%.

With `COc1cc(-c2nc(/C=C3/C(=O)Nc4ccccc43)c3ccccn23)cc(OC)c1OC`, the growth was 63%.
